Compounds with a hit are over-represented: about 3.1% of the library has one in this group of screens.
VDR inhibitor = inhibitors of human vitamin D receptor. 400,000 tested, 0.93% active. Potency, µM, actives largely listed as inhibitors. VDR-SRC2-3 peptide fluorescence polarization, 2 h. P11473
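Fluorescence polarization assay of small-molecule disruption of VDR binding to coregulator peptide SRC2-3. Compounds and controls pin-transferred, then read after 2 h incubation at ambient room temperature.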
PLK1 PBD block = PLK1 (human) polo-box domain binding inhibition; P53350; Plk1 PBD binding of FITC phosphopeptide, fluorescence polarization; Potency, µM, hits mostly inhibitors; 360,000 tested, 2.8% active; further: series mostly up to about 57 µM; nearly all actives have a fitted effect of over 65% in size
Target sequence (P53350 whole entry, looked up, the tested form may be a part): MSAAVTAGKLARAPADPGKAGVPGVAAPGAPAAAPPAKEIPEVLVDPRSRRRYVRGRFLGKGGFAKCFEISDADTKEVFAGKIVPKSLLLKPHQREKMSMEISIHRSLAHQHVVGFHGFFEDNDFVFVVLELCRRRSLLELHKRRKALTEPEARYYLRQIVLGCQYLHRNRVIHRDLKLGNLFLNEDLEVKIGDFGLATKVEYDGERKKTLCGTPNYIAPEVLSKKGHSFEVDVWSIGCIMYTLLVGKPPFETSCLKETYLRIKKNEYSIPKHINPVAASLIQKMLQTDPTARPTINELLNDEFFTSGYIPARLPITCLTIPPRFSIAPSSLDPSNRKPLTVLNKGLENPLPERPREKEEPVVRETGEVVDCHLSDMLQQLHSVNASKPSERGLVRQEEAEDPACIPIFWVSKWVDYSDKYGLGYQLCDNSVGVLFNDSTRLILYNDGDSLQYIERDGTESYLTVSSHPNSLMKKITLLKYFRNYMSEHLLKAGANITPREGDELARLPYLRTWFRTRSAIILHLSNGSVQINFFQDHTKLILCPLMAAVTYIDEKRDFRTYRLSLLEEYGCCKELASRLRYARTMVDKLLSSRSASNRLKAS
PI4K2A block = blocks human PI4K2A kinase activity | activity change, negative = inhibition, % at 76.9 µM | purified PI4K2A, ADP-Glo luminescence, 1 h; stronger effect = lower value | Q9BTU6 | 420,000 tested, 0.13% active | AID 1346378; in the data active means activity change below about -50%; inconclusive means mostly about -30% to -49%
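Compounds are screened against recombinant PI4K2A using PI as substrate and ATP, the latter dispensed at 300 microM. Reactions run one hour at ambient temperature before ADP-Glo detection; full inhibition defined by wells lacking enzyme.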
GLS inhibitor = inhibitors of human glutaminase (GLS) | GLS enzymatic activity, qHTS titration | O94925 | 410,000 tested, 0.21% active | Potency, µM (doses to about 45.5 µM), usual class: inhibitors
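Two-point fluorescence kinetic (t0, 30 min RT) for hKGA; glutamate detected via glutamate oxidase–HRP–Amplex Red. Substrate: 1 mM L-glutamine solution; buffer 45 mM KH2PO4, pH 8.2.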
KAT2A inh = blocks human GCN5L2 histone acetyltransferase; 390,000 tested, 0.21% active; Potency, µM (doses to about 58.9 µM), hits mostly inhibitors; GCN5L2 HAT assay, ThioGlo1 CoA-SH fluorescence
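Fluorescence readout, Ex340nm/Em540nm: ThioGlo1 (50uM final) reacts with free CoA thiol released as 20nM GCN5L2 acetylates H3(1-25) peptide (75uM) using acetyl-CoA (70uM). Compound and enzyme sat 15 min beforehand; 20 min room-temperature reaction.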
TbPYK confirm = confirmation of Trypanosoma brucei pyruvate kinase inhibitors; Potency, µM (highest dose often 76.9 µM), hits mostly inhibitors; recombinant TbPYK, Kinase-Glo ATP luminescence; 890 tested, 67% active; shares compounds with PLK1 PBD block; further: nearly all actives have a fitted effect of over 70% in size
TbPYK orthogonal = TbPYK inhibition, orthogonal confirmation; 890 tested, 62% active; recombinant TbPYK, ADP-Glo luminescence, 60 min; shares compounds with PLK1 PBD block; Potency, µM (titrated, usually from 76.9 µM), hits mostly inhibitors; further: nearly all actives have a fitted effect of over 75% in size
A number is an active result; - = inactive; ? = inconclusive; . = no result shown. Unless noted, the call rests on the fitted dose curve; in most records, active means well fitted curve in the direction sought with a large enough effect; inconclusive means small, poorly fitted or top-dose-only effect, or another doubt; inactive means no such curve, though single readings can be large; an effect the other way counts as inactive or inconclusive.

SMILES	VDR inhibitor	PLK1 PBD block	PI4K2A block	GLS inhibitor	KAT2A inh	TbPYK confirm	TbPYK orthogonal
COc1ccc(CNC(=O)O[C@H]2CC[C@@]34CCCN3C(=O)CCC[C@H]4C2)cc1	.	.	-	.	.	.	.
O=C(NCCc1cccc(C(F)(F)F)c1)C1CCC(=O)N(CCc2cccc(F)c2)C1 (centres undefined)	-	-	-	-	-	.	.
Cc1nn2c3c(cnc2c1-c1ccc(F)cc1)C(=O)CC(c1ccccc1)C3 (centres undefined)	-	.	-	-	-	.	.
O=C(CCSCCC(=O)NCc1ccccc1)NCc1ccccc1	-	-	-	-	-	.	.
NC(=O)c1nsc(C(=O)N(CC(=O)NC2CCCCC2)c2ccc(Cl)cc2)c1N	-	-	-	-	-	.	.
COCOCCn1cc(CN2CCS(=O)(=O)N(Cc3ccc(-c4ccc(OC)c(OC)c4)cc3)C(C)C2=O)nn1 (centres undefined)	.	-	-	-	.	.	.
Cc1onc(-c2ccccc2Cl)c1C(=O)N1CCc2ccccc21	-	-	-	-	-	.	.
CC1=CC(=O)C(Sc2ccc(C)cc2)=CC1=O	.	0.84µM	-	?	.	1.3µM	2.5µM
Cc1ccc(CN2CCN(/N=C/c3ccc(O)c(O)c3)CC2)cc1	-	?	-	?	-	14µM	16µM
Cc1ccc(-c2csc3ncn(-n4c(C)ccc4C)c(=O)c23)o1	?	?	-	-	?	-	?
CSC1CCCCC1(O)CSc1nc2c(cc1C#N)CCCC2 (centres undefined)	-	27µM	-	-	-	7.9µM	8.9µM
O=C(NCC1CCCO1)c1sc(=S)n2c1[nH]c(=O)c1ccc(C(=O)N3CCCCC3)cc12 (centres undefined)	-	-	-	-	-	?	?
CCC(=O)N(C1=C(NC)C(=O)c2ccccc2C1=O)C(C)C	-	-	-	-	-	.	.
CC1(C)Cc2c(c(N3CCOCC3)nc3sc(C(=O)Nc4cccc(Cl)c4)c(N)c23)CO1	-	?	-	-	-	1.1µM	3.5µM
C=CCn1c(NS(=O)(=O)c2ccccc2)c(S(=O)(=O)c2ccc(C)cc2)c2nc3ccccc3nc21	?	?	-	-	?	.	.
Oc1ccc(N2CCN(Cc3nc4ccccc4[nH]3)CC2)cc1	-	-	-	-	-	18µM	28µM
Cc1ccc(S(=O)(=O)N(C(=O)c2ccco2)c2cc3sc(=O)oc3c3ccccc23)cc1	20µM	-	-	-	?	-	?
CC(C)(C)C(=O)NCCCC(=O)O	-	.	-	-	-	.	.
COC(=O)C1CN(C2CCCC2)CCS(=O)(=O)N1Cc1ccc(F)cc1 (centres undefined)	.	.	-	.	.	.	.
COc1ccc(CCNC(=O)/C=C/c2ccco2)cc1	89µM	-	-	-	?	?	?
O=C(O)CCc1ccc(-c2ccc(Cl)cc2)o1	?	?	-	-	-	?	?
O=C(c1ccc(-n2cnnn2)cc1)N1CCOCC1	-	-	-	-	-	.	.
O=C(Nc1ccc(Cl)cc1)C(Cl)C(=O)c1ccccc1 (centres undefined)	18µM	0.6µM	-	-	-	7.9µM	14µM
COc1cc(C2Nn3c(nnc3-c3ccccc3OC)S2)ccc1O (centres undefined)	-	21µM	-	-	-	0.22µM	4µM
Cc1ccc(/C=C/C(=O)NCC2COc3ccccc3O2)o1 (centres undefined)	?	?	-	-	?	25µM	22µM
SMILES	VDR inhibitor	PLK1 PBD block	PI4K2A block	GLS inhibitor	KAT2A inh	TbPYK confirm	TbPYK orthogonal
CCOc1cc2[nH]c(=S)n(Cc3ccc(C(=O)NCCN(CC)CC)cc3)c(=O)c2cc1OCC	-	-	-	-	-	14µM	14µM
O=C1NC(c2cccs2)Nc2sc3c(c21)CCCC3 (centres undefined)	-	?	-	-	-	-	-
CCOC1Cc2ccccc2N(C(N)=O)c2ccccc21 (centres undefined)	-	-	-	-	-	.	.
CCOC(=O)[C@H](CCc1ccccc1)N[C@@H](C)C(=O)N(CC(=O)O)C1Cc2ccccc2C1	.	.	-	-	.	.	.
Cc1ccc(/C=C/C(=O)N2CCN(S(=O)(=O)c3ccc(C)c(C)c3)CC2)o1	?	24µM	-	-	-	13µM	16µM
NS(=O)(=O)c1ccc(CCNC(=O)CCS(=O)(=O)c2ccc(Br)cc2)cc1	-	?	-	?	-	.	.
CCN1/C(=C2\C(=O)N(C)C(=S)N2C)C=Cc2ccccc21	-	-	-	?	-	?	?
Cc1ccc(O)c(N=Nc2ccccc2)n1	-	-	-67	-	-	10µM	-
Oc1cc(O)cc(/C=C/c2ccc(O)c(O)c2)c1	-	-	-53	?	?	11µM	?
COc1ccccc1C(=O)N/C(=C\c1ccc(Br)cc1)C(=O)N1CCCC1	-	-	-	-	-	.	.
CC1(C)Cc2c(C#N)c(N)sc(=S)c2CS1	?	8.4µM	?	-	-	?	?
O=c1cc(-c2ccccc2)oc2ccc(Cl)cc12	-	-	-	-	.	.	.
CCCn1c(SCC(=O)Nc2nc(-c3ccc(OC)cc3)cs2)nc2c1c(=O)n(C)c(=O)n2C	-	-	-	-	-	-	-
CCOC(=O)c1c(NC(=O)c2cc(Cl)ccc2Cl)sc2c1CCCC2	-	.	-	-	-	.	.
Cc1ccc(/C=C/C(=O)NCCc2cccc(Cl)c2)o1	79µM	30µM	-	-	?	3.5µM	4µM
Cc1c(C(=O)N(C)C)sc2c1c(=O)n(-c1ccc(Cl)c(Cl)c1)c(=O)n2CC(=O)Nc1ccc(Br)cc1F	-	.	.	.	-	.	.
CN1CCN(C(=O)/C=C/c2ccc([N+](=O)[O-])o2)CC1	-	-	-	-	-	.	.
Cc1ccccc1C(=O)N1CCC(Oc2cccnc2)CC1	.	.	-	.	.	.	.
CCOC(=O)Cc1ccc(NC(=O)N2CC(CC)Oc3ccccc32)cc1 (centres undefined)	-	.	-	-	-	.	.
Cc1cccc(N2C(=O)C=CC2=O)c1	50µM	30µM	-	-	.	?	?
Cc1ccc(-c2cc(C(=O)N3CC(C)CC(C)C3)c3ccccc3n2)o1 (centres undefined)	?	24µM	-	-	-	25µM	35µM
O=C1C=CC(=O)N1c1ccc2ccccc2c1	79µM	8.4µM	-	-	.	25µM	?
c1ccc(C2=NCCCO2)cc1	.	-	-	-	.	.	.
Cc1ccc(-c2nc3ccccc3n2C)o1	-	-	?	-	-	?	-

Screening data from PubChem BioAssay.
